Data reported in ChEMBL document CHEMBL1961873, “Compounds: GSK PKIS; Assays: Nanosyn kinase panel” (2012).

What was measured:
[1] = target: Protein kinase C gamma type (Homo sapiens) (UniProt P05129); conditions: at 1 µM;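 note: each value is an averaged percent inhibition of the enzyme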
[2] = target: T1, Protein kinase C iota type (Homo sapiens) (UniProt P41743); conditions: at 0.1 µM
T1 sequence (whole entry): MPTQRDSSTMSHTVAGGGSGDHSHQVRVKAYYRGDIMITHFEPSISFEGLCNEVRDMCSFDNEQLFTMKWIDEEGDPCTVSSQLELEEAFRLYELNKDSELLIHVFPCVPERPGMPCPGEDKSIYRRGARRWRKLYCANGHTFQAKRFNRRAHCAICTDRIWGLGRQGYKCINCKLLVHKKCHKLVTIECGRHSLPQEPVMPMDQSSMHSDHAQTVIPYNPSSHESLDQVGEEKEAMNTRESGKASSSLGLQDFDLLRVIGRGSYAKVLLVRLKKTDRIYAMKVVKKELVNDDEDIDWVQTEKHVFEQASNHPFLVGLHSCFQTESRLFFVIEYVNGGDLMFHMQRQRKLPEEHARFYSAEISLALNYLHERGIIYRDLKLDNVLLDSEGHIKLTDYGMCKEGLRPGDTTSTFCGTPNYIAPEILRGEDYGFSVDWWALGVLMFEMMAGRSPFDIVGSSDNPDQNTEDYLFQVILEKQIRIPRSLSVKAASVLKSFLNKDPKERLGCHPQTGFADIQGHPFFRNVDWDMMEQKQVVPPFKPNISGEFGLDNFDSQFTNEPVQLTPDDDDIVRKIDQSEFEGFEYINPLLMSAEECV

[3] = target: T1, Protein kinase C iota type (Homo sapiens); conditions: at 1 µM
[4] = target: Protein kinase C theta type (Homo sapiens) (UniProt Q04759); conditions: at 0.1 µM
Sequence of Protein kinase C theta type (Homo sapiens) (Q04759 whole entry, looked up): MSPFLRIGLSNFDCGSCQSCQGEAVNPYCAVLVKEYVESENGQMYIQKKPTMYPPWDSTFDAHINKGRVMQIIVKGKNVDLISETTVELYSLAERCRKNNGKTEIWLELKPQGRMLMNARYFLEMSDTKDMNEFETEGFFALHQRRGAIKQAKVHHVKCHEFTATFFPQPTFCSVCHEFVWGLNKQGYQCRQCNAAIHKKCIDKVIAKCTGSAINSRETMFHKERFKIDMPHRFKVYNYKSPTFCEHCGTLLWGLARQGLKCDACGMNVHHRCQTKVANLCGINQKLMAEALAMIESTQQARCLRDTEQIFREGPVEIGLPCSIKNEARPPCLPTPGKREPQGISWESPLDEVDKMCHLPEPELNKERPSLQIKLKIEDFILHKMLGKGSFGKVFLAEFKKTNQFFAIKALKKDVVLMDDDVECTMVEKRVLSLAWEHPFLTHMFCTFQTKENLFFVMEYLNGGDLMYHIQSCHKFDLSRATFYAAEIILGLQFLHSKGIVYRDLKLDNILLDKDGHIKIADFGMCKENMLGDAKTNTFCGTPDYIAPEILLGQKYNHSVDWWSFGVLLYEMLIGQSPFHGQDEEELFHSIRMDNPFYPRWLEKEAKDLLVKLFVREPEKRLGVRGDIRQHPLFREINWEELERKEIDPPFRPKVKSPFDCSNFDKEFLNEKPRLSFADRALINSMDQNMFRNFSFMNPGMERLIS

[5] = target: Protein kinase C theta type (Homo sapiens) (UniProt Q04759); conditions: at 1 µM
[6] = target: Protein kinase C beta type (Homo sapiens) (UniProt P05771); conditions: at 0.1 µM
Sequence of Protein kinase C beta type (Homo sapiens) (P05771 2-671 limits assumed): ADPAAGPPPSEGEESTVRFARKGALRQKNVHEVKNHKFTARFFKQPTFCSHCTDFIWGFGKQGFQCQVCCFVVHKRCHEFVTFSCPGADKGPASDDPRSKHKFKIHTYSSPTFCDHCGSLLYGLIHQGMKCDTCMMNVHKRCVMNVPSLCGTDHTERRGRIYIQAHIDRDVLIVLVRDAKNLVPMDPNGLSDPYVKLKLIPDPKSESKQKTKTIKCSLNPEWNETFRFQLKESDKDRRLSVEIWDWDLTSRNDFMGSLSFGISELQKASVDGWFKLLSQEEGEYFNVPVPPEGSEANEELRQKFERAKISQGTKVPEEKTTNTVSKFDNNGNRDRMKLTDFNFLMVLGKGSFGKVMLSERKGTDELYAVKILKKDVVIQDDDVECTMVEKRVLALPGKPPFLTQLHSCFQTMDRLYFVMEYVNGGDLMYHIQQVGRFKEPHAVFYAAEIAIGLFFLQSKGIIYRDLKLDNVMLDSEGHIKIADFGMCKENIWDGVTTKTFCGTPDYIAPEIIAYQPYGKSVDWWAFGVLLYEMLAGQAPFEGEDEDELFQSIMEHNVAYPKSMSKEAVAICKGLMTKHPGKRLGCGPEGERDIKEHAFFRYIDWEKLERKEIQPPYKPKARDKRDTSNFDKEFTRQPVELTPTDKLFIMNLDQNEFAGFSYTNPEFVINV

[7] = target: Protein kinase C beta type (Homo sapiens) (UniProt P05771); conditions: at 1 µM
[8] = target: T2, Serine/threonine-protein kinase D1 (Homo sapiens) (UniProt Q15139); conditions: at 0.1 µM
T2 sequence (whole entry): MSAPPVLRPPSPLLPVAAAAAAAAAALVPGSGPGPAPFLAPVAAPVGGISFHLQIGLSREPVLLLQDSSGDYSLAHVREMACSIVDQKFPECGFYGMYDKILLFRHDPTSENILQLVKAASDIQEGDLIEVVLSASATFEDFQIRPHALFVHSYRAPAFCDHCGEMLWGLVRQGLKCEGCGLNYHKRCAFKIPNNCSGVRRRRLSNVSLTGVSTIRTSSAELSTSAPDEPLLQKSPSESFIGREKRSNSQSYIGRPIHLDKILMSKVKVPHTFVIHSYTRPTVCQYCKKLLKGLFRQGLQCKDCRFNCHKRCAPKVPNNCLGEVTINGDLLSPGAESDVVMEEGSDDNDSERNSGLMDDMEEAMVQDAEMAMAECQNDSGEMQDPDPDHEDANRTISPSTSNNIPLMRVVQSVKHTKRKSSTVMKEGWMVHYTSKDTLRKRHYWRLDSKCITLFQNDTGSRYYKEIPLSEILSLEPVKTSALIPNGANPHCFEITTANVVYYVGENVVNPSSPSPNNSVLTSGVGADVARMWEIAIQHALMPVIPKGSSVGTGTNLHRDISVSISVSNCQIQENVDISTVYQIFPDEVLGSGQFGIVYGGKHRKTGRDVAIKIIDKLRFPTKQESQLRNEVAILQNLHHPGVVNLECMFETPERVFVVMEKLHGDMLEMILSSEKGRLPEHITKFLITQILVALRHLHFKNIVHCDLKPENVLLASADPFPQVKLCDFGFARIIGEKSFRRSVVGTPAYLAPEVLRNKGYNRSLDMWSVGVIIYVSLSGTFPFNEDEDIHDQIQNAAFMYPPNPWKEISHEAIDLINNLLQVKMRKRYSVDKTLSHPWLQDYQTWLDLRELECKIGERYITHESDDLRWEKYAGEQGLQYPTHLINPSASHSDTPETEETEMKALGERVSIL

[9] = target: T2, Serine/threonine-protein kinase D1 (Homo sapiens); conditions: at 1 µM
[10] = target: T3, Serine/threonine-protein kinase D2 (Homo sapiens) (UniProt Q9BZL6); conditions: at 0.1 µM
T3 sequence (whole entry): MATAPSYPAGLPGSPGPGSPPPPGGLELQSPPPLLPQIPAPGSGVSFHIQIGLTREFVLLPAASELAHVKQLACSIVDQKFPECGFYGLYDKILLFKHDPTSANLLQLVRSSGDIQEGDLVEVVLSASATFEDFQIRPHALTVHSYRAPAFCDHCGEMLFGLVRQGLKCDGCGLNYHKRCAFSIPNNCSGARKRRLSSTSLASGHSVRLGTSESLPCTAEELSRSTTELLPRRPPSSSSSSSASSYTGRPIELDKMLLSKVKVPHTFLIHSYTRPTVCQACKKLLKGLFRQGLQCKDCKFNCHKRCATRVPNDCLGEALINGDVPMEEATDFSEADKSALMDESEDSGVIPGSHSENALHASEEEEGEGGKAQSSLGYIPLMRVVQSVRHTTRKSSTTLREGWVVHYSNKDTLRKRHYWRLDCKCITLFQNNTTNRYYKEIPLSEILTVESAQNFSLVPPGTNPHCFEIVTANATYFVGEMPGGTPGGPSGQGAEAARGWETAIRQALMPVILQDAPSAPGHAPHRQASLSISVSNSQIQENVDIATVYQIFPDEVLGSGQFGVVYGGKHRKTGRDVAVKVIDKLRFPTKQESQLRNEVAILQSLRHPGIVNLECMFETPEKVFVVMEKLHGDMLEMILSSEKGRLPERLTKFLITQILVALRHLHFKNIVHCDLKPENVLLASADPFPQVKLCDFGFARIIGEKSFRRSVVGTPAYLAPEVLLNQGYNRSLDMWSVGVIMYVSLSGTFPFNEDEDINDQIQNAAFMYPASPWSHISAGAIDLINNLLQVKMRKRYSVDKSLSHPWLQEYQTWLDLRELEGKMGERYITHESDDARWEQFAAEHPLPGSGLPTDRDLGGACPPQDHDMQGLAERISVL

[11] = target: T3, Serine/threonine-protein kinase D2 (Homo sapiens); conditions: at 1 µM
[12] = target: T4, Serine/threonine-protein kinase D3 (Homo sapiens) (UniProt O94806); conditions: at 0.1 µM
T4 sequence (whole entry): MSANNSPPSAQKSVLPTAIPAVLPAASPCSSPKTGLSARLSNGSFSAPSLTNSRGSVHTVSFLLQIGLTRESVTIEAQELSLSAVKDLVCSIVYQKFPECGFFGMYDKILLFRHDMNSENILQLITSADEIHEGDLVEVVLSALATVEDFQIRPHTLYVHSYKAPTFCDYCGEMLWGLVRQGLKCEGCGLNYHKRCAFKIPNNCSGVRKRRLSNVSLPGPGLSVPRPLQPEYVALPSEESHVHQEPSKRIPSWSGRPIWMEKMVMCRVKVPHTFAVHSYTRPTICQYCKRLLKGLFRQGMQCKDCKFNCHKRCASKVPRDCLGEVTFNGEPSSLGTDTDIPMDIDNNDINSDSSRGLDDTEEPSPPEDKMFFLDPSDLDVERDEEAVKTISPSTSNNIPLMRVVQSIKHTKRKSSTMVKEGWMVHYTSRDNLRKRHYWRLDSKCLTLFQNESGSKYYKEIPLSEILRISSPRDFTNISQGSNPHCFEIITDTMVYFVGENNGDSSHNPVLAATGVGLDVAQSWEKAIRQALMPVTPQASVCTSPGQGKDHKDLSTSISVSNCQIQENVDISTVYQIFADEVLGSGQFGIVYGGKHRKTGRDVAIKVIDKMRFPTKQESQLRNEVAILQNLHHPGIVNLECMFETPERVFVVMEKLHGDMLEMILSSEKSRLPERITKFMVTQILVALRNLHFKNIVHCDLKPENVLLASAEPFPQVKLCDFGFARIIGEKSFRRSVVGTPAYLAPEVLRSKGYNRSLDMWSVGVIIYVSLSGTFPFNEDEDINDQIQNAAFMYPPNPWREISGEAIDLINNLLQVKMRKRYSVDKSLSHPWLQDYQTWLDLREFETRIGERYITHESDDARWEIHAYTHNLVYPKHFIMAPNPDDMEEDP

[13] = target: T4, Serine/threonine-protein kinase D3 (Homo sapiens); conditions: at 1 µM
[14] = target: T5, cGMP-dependent protein kinase 1 (Homo sapiens) (UniProt Q13976); conditions: at 0.1 µM
T5 sequence (whole entry): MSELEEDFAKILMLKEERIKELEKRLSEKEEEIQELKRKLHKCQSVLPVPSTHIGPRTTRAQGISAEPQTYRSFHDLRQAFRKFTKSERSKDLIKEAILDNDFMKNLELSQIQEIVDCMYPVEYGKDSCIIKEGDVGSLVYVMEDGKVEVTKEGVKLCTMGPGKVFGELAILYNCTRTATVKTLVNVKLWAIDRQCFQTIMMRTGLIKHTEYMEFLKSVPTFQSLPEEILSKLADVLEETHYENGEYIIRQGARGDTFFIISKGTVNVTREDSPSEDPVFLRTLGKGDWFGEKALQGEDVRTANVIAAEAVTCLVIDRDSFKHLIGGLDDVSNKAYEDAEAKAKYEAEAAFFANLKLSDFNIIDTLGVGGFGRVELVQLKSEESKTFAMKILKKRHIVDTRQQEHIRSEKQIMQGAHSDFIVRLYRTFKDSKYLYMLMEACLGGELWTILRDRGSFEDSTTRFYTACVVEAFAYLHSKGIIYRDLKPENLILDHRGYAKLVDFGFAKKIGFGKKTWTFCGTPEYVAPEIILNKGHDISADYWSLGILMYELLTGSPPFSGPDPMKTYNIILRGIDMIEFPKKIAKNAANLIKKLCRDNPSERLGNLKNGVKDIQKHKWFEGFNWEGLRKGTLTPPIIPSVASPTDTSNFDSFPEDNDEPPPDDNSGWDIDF

[15] = target: T5, cGMP-dependent protein kinase 1 (Homo sapiens); conditions: at 1 µM
[16] = target: T6, cGMP-dependent protein kinase 2 (Homo sapiens) (UniProt Q13237); conditions: at 0.1 µM
T6 sequence (whole entry): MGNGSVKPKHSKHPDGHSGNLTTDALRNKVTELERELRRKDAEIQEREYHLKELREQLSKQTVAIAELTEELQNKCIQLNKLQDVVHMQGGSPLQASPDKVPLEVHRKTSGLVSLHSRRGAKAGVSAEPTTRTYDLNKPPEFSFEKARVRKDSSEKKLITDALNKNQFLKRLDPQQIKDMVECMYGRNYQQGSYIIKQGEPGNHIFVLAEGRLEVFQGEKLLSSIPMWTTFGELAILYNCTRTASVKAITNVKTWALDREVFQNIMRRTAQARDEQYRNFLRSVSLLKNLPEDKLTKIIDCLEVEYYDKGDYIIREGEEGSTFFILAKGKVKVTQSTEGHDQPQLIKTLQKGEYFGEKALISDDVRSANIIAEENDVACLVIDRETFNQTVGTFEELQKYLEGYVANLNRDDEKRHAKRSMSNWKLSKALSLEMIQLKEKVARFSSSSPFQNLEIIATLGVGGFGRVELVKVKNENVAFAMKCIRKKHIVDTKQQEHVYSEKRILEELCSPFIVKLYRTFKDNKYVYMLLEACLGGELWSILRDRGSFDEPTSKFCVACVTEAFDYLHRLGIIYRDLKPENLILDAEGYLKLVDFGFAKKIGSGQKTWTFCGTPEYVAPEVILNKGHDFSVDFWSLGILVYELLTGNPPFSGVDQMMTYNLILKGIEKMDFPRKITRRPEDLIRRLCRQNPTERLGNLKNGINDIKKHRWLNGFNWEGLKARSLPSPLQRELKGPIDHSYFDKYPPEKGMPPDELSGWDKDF

[17] = target: T6, cGMP-dependent protein kinase 2 (Homo sapiens); conditions: at 1 µM
[18] = target: T7, cAMP-dependent protein kinase catalytic subunit PRKX (Homo sapiens) (UniProt P51817); conditions: at 0.1 µM
T7 sequence (whole entry): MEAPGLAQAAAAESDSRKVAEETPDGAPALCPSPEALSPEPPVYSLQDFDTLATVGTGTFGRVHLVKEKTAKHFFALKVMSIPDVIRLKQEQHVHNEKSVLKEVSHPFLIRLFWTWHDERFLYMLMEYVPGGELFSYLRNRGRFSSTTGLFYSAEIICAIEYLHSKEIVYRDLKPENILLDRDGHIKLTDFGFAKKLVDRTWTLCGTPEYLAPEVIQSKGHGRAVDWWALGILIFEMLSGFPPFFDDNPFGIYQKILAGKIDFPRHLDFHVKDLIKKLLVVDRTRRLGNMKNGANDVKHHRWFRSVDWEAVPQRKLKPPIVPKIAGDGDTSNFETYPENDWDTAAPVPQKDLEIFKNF

[19] = target: T7, cAMP-dependent protein kinase catalytic subunit PRKX (Homo sapiens); conditions: at 1 µM
[20] = target: Rho-associated protein kinase 1 (Homo sapiens) (UniProt Q13464); conditions: at 0.1 µM;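 note: values are mean percent inhibition of ROCK1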
Sequence of Rho-associated protein kinase 1 (Homo sapiens) (Q13464 2-1354 limits assumed): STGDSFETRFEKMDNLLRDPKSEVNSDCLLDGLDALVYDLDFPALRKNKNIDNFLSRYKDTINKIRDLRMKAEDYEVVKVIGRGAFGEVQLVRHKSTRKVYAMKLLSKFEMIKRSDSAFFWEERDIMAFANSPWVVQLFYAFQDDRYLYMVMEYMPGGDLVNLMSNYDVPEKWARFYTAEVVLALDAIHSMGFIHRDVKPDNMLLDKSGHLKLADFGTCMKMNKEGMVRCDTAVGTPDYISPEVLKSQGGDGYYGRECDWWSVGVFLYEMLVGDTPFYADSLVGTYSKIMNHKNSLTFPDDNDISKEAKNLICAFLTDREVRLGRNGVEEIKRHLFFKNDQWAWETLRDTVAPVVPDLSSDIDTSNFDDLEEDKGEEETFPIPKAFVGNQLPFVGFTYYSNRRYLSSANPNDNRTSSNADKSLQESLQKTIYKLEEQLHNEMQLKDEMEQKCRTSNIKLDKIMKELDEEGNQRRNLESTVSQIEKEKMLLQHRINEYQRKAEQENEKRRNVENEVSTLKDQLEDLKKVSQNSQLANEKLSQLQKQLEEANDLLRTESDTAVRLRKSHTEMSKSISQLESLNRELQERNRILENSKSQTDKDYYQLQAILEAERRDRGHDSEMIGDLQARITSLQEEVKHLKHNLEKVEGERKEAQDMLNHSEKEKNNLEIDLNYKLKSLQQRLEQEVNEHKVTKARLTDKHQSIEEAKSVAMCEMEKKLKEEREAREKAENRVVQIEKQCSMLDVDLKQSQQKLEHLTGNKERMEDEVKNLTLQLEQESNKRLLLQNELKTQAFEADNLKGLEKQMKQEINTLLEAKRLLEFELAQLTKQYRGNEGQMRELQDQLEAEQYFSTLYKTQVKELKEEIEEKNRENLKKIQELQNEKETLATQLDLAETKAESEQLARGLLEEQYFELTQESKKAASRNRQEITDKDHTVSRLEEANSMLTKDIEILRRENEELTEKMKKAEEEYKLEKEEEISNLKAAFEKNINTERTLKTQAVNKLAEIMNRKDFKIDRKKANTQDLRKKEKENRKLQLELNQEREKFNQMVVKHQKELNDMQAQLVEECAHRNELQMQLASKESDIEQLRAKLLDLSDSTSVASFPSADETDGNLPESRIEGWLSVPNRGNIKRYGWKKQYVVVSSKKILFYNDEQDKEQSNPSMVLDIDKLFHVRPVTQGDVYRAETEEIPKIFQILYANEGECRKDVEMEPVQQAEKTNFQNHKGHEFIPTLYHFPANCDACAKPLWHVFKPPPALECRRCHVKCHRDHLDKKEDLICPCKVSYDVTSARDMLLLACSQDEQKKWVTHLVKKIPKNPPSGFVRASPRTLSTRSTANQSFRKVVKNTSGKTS

| SMILES | inhibition [1] [%] | inhibition [2] [%] | inhibition [3] [%] | inhibition [4] [%] | inhibition [5] [%] | inhibition [6] [%] | inhibition [7] [%] | inhibition [8] [%] | inhibition [9] [%] | inhibition [10] [%] | inhibition [11] [%] | inhibition [12] [%] | inhibition [13] [%] | inhibition [14] [%] | inhibition [15] [%] | inhibition [16] [%] | inhibition [17] [%] | inhibition [18] [%] | inhibition [19] [%] | inhibition [20] [%] |
| --- | --- | --- | --- | --- | --- | --- | --- | --- | --- | --- | --- | --- | --- | --- | --- | --- | --- | --- | --- | --- |
| Cc1nc(-c2ccccc2)n2nc(NCCCN3CCOCC3)ncc12 | 4.35 | -0.08 | -1.15 | 1.47 | -0.08 | 1.18 | 2.05 | 2.52 | 3.13 | 2.7 | 2.01 | 1.88 | 2.23 | 1.36 | 3.22 | 1.49 | 3.07 | 2.28 | 1.01 | 0.46 |
| CCOc1nccc2c1nc(-c1nonc1N)n2CC | 0.08 | 3.07 | 0.84 | 2.98 | 6.45 | 3.06 | 5.23 | 3.37 | 1.82 | 1.9 | 1.39 | 3.3 | 2.21 | 4.09 | 5.91 | 8.5 | 43.1 | 3.1 | 2.76 | 2.91 |
